# Bioassay records deposited in PubChem BioAssay by Broad Institute.
# The full list was thinned out, with hits kept by preference.
# BL2 CD40 inh: CD40 pathway inhibition in BL2 cells; AID 1053188; 0.94% of 83,000 active; inhibition, % at 10 µM; BL2 NF-kB luciferase reporter, CD40L-induced, 4 h;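 active means mean inhibition of at least 50% with a set share of replicates also reaching that level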;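 further: 0% = neutral control wells and 100% = IKK inhibitor VII at 50 µM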
# * = called active by the depositor; [ ] = another dose, or the depositor's remark.
SMILES,BL2 CD40 inh
O=C1NC2C(O)C(O)C(O)C(O)C2c2cc3c(c(O)c21)OCO3 (configuration not stated),97.1*
C=C(C)[C@@H]1CCC(C)=C[C@H]1c1c(OC)cc(C)cc1OC,4.5[25 µM]
C/C=C/c1ccc([C@@H]2[C@H]3CN(C(=O)Cc4cccnc4)CCCCN3[C@H]2CO)cc1,-8.6[25 µM]
COC(=O)[C@@H]1[C@@H](CO)[C@@H]2Cn3c(ccc(-c4ccccc4F)c3=O)[C@H]1N2Cc1cccnc1,-5.9[25 µM]
CC(=O)N1C[C@@H]2C(c3ccccc3)[C@H](C1)N2CC1CC1 (some centres not stated),-0.8
COc1ccc(C#Cc2ccc([C@@H]3[C@H](CO)N4CCCCN(C(=O)Cc5ccccc5)C[C@@H]34)cc2)cc1,-27.3
CCN(CC)C(=O)c1ccc(NC(=O)Nc2ccccc2F)cc1,83.5*
COC(=O)[C@H]1[C@H](CO)[C@H]2Cn3c(ccc(-c4cccc(C(=O)N(C)C)c4)c3=O)[C@@H]1N2C(=O)NC(C)C,-2.7[25 µM]
CS(=O)(=O)N1C[C@@H]2C(c3ccccc3)[C@H](C1)N2CC1CC1 (some centres not stated),-5.5
C[C@H]1CN([C@@H](C)CO)C(=O)CCCn2cc(nn2)CO[C@H]1CN(C)C(=O)Oc1ccc2ccccc2c1,-2.4[25 µM]
CCCNC(=O)N1[C@@H]2c3ccc(-c4ccccc4OC)c(=O)n3C[C@H]1[C@H](CO)[C@H]2C(=O)OC,-1.3[25 µM]
O=C(Cc1ccccn1)N1CCCCN2[C@H](CO)[C@@H](c3ccc(Br)cc3)[C@@H]2C1,1.3[25 µM]
COC(=O)[C@@H]1[C@@H](CO)[C@@H]2Cn3c(cccc3=O)[C@@H]2N1CC1CC1,4.4[25 µM]
CC1=C[C@H]2[C@]3(O)[C@H](C)[C@@H](O)[C@@]4(O)[C@H]([C@@H]3C=C(CO)C[C@]2(O)C1=O)C4(C)C,-0.5[25 µM]
Cc1ccc(OC(=O)N(C)C[C@@H]2OCc3ccccc3-c3c(n(C)c4ccccc34)C(=O)N([C@H](C)CO)C[C@@H]2C)cc1,-8.2[25 µM]
COc1cc(C2c3cc4c(cc3CC3COC(=O)C32)OCO4)cc(OC)c1O (configuration not stated),-44.6
